Reference: PubChem BioAssay AID652016 (National Center for Advancing Translational Sciences (NCATS), 2013)
Results filed as inconclusive are left out. Values without a mark were called inactive. Activity calls are given as the source filed them. Calls come from the whole dose curve; as a rule, active = well fitted inhibition curve with a large enough effect; inconclusive = small, poorly fitted or top-dose-only effect; inactive = flat fitted curve, though single readings scatter.

Molecular target: Luciferin 4-monooxygenase (Photinus pyralis) (UniProt P08659)
Assay: qHTS Assay for Inhibitors of Firefly Luciferase from the GSK Published Protein Kinase Inhibitor Set
Conditions: purified firefly luciferase, luminescence inhibition; series mostly up to 57.5 µM; activity change, negative = inhibition: at the top concentration
Summary of the method: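 Purified P. pyralis luciferase, 10nM, with 10uM D-luciferin and 10uM ATP in 50mM Tris acetate pH 7.5, 10mM Mg acetate, 0.01% Tween-20, 0.05% BSA. Titration ~60uM to 300pM; luminescence read after about 5 min.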
% is set by controls: 0 for no effect and ±100 for the full control effect; potency is the fitted concentration of half-maximal effect.

Luciferin 4-monooxygenase (Photinus pyralis), sequence (P08659 whole entry, looked up): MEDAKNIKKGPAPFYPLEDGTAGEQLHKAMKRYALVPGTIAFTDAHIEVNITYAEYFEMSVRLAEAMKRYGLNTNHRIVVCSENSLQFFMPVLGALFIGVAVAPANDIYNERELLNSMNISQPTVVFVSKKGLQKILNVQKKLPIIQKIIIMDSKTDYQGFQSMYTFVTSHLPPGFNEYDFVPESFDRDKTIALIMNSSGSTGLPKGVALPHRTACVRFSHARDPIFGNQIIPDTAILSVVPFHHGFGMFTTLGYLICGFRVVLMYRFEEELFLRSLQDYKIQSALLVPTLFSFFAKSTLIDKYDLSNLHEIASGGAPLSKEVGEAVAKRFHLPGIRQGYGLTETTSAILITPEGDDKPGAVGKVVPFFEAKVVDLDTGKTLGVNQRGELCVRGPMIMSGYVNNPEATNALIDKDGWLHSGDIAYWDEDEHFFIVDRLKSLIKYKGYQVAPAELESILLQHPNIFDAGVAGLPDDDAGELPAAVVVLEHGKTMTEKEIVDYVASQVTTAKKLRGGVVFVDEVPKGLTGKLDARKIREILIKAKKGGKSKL

For `c1cc(-c2cnn3nc(N4CCOCC4)ccc23)nc(NC2CC2)n1`, the Potency was 4.61 µM (active).
`CNC(=O)c1cncc(C=Cc2ccccc2Cl)c1` was tested, and the Potency was 9.19 µM (active).
In the case of `CCn1c(-c2nonc2N)nc2c(C#CC(C)(C)O)nc(OCC(N)c3ccccc3)cc21` (centres undefined), the Potency is reported as “inactive”.

Compared with `CCn1c(-c2nonc2N)nc2c(C#CC(C)(C)O)nc(OCCNC)cc21`, `CCc1nccc2c1nc(-c1nonc1N)n2CC` is higher in “activity change, negative = inhibition” value: 2.21% for the first, 4.72% for the second.

Compared with `COc1ccc(-c2nn3ncccc3c2-c2ccnc(Nc3cccc(C(F)(F)F)c3)n2)cc1`, `Fc1ccc(-c2ncn(C3CCNCC3)c2-c2ccnc(Oc3cccc(C(F)(F)F)c3)n2)cc1` is higher in “activity change, negative = inhibition” value: -0.544% for the first, -0.174% for the second.

Going from `CCS(=O)(=O)c1ccc(OC)c(Nc2ncc(-c3cccc(-c4ccccc4F)c3)o2)c1` to `c1ccc(Oc2ccc(Nc3ncc(-c4ccccc4)o3)cc2)cc1`, the “activity change, negative = inhibition” value rises from -18.1% to -13.6%.

Compared with `O=C1NC(=O)C(c2cccc(Cl)c2)=C1Nc1ccc(O)c(Cl)c1`, `CC(=O)Nc1cccc(C#Cc2cncnc2Nc2ccc(OCc3cccc(F)c3)c(Cl)c2)n1` is lower in “activity change, negative = inhibition” value: -4.63% for the first, -10.5% for the second.

Going from `Nc1ncnc2occ(-c3ccc(NC(=O)Nc4cc(C(F)(F)F)cc(C(F)(F)F)c4)cc3)c12` to `COC(=O)Nc1nc2ccc(S(=O)(=O)c3ccc(NC(=O)Nc4cc(C(F)(F)F)ccc4F)cc3)cc2[nH]1`, the “activity change, negative = inhibition” value falls from 6.97% to 5.29%.

Compared with `NS(=O)(=O)c1ccc(-c2ccc3c(NC(=O)C4CC4)n[nH]c3c2)cc1`, `O=C(Nc1n[nH]c2nc(-c3ccco3)ccc12)C1CC1` is higher in “activity change, negative = inhibition” value: -13.7% for the first, -2.36% for the second.

Going from `COc1ccc(CNC(=O)c2ccc(-c3cc(-c4nnc(C)o4)ccc3C)cc2)cc1` to `NC(=O)c1ccc(-c2nc(-c3ccc4c(c3)OCO4)c(-c3ccccn3)[nH]2)cc1`, the “activity change, negative = inhibition” value falls from 8.91% to -16.4%.

Compared with `CNC(=O)c1cncc(C=Cc2ccccc2C)c1`, `COc1ccc2ncn(-c3cc(OC(C)c4ccccc4Cl)c(C(N)=O)s3)c2c1` (centres undefined) is lower in “activity change, negative = inhibition” value: 9.18% for the first, 2.04% for the second.

First: NS(=O)(=O)c1ccc(-c2cc3ccncc3cc2OCc2ccccc2)cc1
Second: COc1ccc2ncnc(Nc3ccc(OCc4ccccc4)cc3)c2c1
The “activity change, negative = inhibition” value of the first is higher: 2.83% for the first, -15.7% for the second.

Going from `COc1cc2c(cc1Nc1nc(Nc3cccc(F)c3C(N)=O)c3cc[nH]c3n1)N(C(=O)CN1CCN(C(C)C)CC1)CC2` to `CCCN1CCCC(c2ccc(Nc3nc(Nc4cc(F)ccc4C(N)=O)c4cc[nH]c4n3)c(OC)c2)C1` (centres undefined), the “activity change, negative = inhibition” value rises from 4.88% to 27.6%.

Compared with `CCN1CCC(CC(=O)Nc2n[nH]c3nc(-c4cccs4)c(Br)cc23)CC1`, `NC(=O)CCc1ccccc1Oc1nccc(-c2c(-c3ccc(F)cc3)ncn2C2CCNCC2)n1` is higher in “activity change, negative = inhibition” value: 3% for the first, 11.4% for the second.

Going from `CNC(=O)c1cc(-c2ccc(F)cc2)cc(-c2ccc(S(=O)(=O)N3CCCC3)cc2)c1N` to `CC1=C(C(=O)Nc2ccc3[nH]ncc3c2)C(c2ccc(F)cc2)NC(=O)N1` (centres undefined), the “activity change, negative = inhibition” value falls from 9.72% to -2.1%.

First: NCc1ccc(-n2c(-c3nonc3N)nc3cnccc32)cc1
Second: CCn1c(-c2nonc2N)nc2ccccc21
The “activity change, negative = inhibition” value of the first is higher: 12.6% for the first, 2.35% for the second.

Going from `COC(=O)Nc1nc2ccc(Oc3ccc(NC(=O)Nc4cccc(Br)c4)cc3)cc2[nH]1` to `CCn1cc(-c2ccnc3[nH]ccc23)c(-c2cccc(NC(=O)Nc3ccc(OCc4ccccc4)cc3)c2)n1`, the “activity change, negative = inhibition” value rises from -19.6% to 17.6%.

Compared with `COc1ccc(COc2ccc(Cc3cnc(N)nc3N)cc2OC)cc1`, `COc1cc2ncn(-c3cc(OCc4ccccc4C(F)(F)F)c(C(N)=O)s3)c2cc1OC` is lower in “activity change, negative = inhibition” value: 0.275% for the first, -6.98% for the second.

For `CC(C)c1ccc(-c2cc(-c3cn[nH]c3-c3ccccn3)ccn2)cc1`, the “activity change, negative = inhibition” value was -93.4%.
